# Screening data as filed in PubChem.
# PINK1 modulator: PINK1 expression modulation | PINK1 immunofluorescence, high-content cytometry, 24 h | Potency, µM (titrated, usually from 76.6 µM), for inactives: at the highest dose activation (PINK1 increase), usual class: activators | 0.2% of 410,000 active | AID 624263; active = well fitted activation curve with a large enough effect; inconclusive = small, poorly fitted or top-dose-only effect; cell line not stated here; also: % of control where 0% means no effect; nearly all actives have a fitted effect of over 65% in size
#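 Readout is PINK1 immunofluorescence, quantified alongside mitochondrial, cell and nuclear markers by laser-scanning microplate cytometry. Cells from a stable line were exposed to compound titrations (5 concentrations) for 24 hours, with CCCP controls.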
# KB-3-1 cytotox: kills parental KB-3-1 adenocarcinoma cells; KB-3-1 viability, CellTiter-Glo ATP luminescence, 72 h; Potency, µM (series often up to 46.1 µM), hits mostly cytotoxic; 1.4% of 400,000 active; AID 1347075; also: % is scaled to controls: 0 for no effect and ±100 for the full control effect; nearly all actives have a fitted effect of over 60% in size
#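 Screening of KB-3-1 cells (DMEM, 10% FBS, phenol-red free) ran from lowest to highest compound concentration; after 72 h at 37 °C viability was read luminescently and curves fitted.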
# KB-V1 cytotox: KB-V1 MDR subline cytotoxicity; KB-V1 MDR cells viability, CellTiter-Glo, 72 h; Potency, µM (highest dose often 46.1 µM), actives largely listed as cytotoxic; 3.4% of 400,000 active; AID 1347076; also: % is scaled to controls: 0 for no effect and ±100 for the full control effect; nearly all actives have a fitted effect of over 60% in size
#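 Luminescent ATP read-out (CellTiter-Glo, 10 min) measures survival of drug-selected KB-V1 MDR cells after 72 h, 37 degrees C compound exposure. Medium: phenol-red-free DMEM, 10% FBS. Values from fitted concentration-response curves.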
# SW480 rereplic: induces DNA re-replication in SW480 colon adenocarcinoma cells | SW480 DNA re-replication, Hoechst DNA content imaging, 48 h | Potency, µM (doses to about 46.1 µM), for inactives: at the highest dose re-replication activation, hits mostly activators | 1.8% of 340,000 active | AID 624297; also: % of control where 0% means no effect; nearly all actives have a fitted effect of over 55% in size
#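 Image-based read-out: total Hoechst fluorescence of nuclei (405 nm excitation, 500-530 nm emission), with hits raising the fraction of high-intensity nuclei. SW480 colon cells incubated 48 hr with compounds at 37 C.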
# ALOX12 inh: ALOX12 (human) lipoxygenase inhibition | AID 1671190 | purified 12hLO, xylenol orange hydroperoxide absorbance | Potency, µM (top dose mostly 108 µM), for the others: top-dose activity change, negative = inhibition, actives largely listed as inhibitors | 1.1% of 580,000 active; also: % is scaled to controls: 0 for no effect and ±100 for the full control effect
# Target sequence (P18054 whole entry, looked up): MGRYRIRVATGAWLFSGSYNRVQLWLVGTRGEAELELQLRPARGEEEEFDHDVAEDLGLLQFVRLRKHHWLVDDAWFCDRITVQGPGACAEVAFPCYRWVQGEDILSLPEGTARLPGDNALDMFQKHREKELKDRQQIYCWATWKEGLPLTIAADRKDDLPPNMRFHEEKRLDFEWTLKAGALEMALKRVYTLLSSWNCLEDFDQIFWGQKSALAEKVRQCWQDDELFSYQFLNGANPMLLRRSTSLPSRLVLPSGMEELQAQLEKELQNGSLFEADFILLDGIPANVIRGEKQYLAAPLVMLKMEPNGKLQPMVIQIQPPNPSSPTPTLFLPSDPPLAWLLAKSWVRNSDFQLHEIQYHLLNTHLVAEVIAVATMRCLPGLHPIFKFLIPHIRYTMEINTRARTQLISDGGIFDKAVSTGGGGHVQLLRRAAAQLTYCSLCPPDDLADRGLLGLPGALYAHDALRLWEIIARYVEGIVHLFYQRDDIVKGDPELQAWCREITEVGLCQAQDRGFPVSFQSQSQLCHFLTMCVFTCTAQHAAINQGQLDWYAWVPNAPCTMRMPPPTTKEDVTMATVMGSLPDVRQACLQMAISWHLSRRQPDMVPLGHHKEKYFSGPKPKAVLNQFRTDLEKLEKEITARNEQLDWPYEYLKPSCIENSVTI
#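 Purified human 12hLO at 150 nM in 25 mM Hepes, 0.01% Triton X-100, pH 7.0, preincubated 15 min at room temperature with compound. Reaction started with 40 uM arachidonic acid, 30 min at room temperature. Hydroperoxide measured by Fe-xylenol orange, 573/405 nm absorbance ratio.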
# MCF10A rerep: inducers of DNA re-replication in MCF 10A breast cells | Potency, µM (titrated, usually from 46.1 µM), inactives show at the top dose activity, positive = re-replication, actives largely listed as activators | 2.9% of 350,000 active | MCF 10A DNA re-replication, Hoechst nuclear intensity, 48 h; also: % of control where 0% means no effect; nearly all actives have a fitted effect of over 50% in size
# An asterisk follows results filed as active; i = inactive; ? = inconclusive; · = not tested or not shown; ! = repeats disagree; [ ] = another dose, or the depositor's remark. A selection: hits, their analogues and other compounds. The true share with any hit is near 5.8%. Unless noted, calls follow the shape of the dose curve; as a rule, active = well fitted curve in the direction sought with a large enough effect; inconclusive = small, poorly fitted or top-dose-only effect, or another doubt; inactive = no such curve, though single readings can be large; an effect the other way counts as inactive or inconclusive. Potency is read from the fitted curve at half-maximal effect.
SMILES,PINK1 modulator,KB-3-1 cytotox,KB-V1 cytotox,SW480 rereplic,ALOX12 inh,MCF10A rerep
Cc1ccc(Oc2ccc(C(=O)NCc3ccncc3)cc2)cc1,-1%,i,21µM*,2%,9%,2%
CCCCN(Cc1ccccc1)c1ccc(C(=O)O)cc1NS(=O)(=O)c1ccc(C)c(C)c1,·,·,·,·,8.9µM*,·
CCCNS(=O)(=O)c1ccc(CCC(=O)N2CCN(c3ccc(OC)cc3)CC2)cc1,-1%[38.3 µM],i,21µM*,0%,-4%[57.4 µM],4%
O=C(OCc1cccc(C(F)(F)F)c1)c1cc([N+](=O)[O-])ccc1N1CCOCC1,1%,i,?,5%,-11%,8%
Cn1ccnc1CN1CCCC(CCc2ccccc2)C1 (centres undefined),·,·,·,·,64%,·
CC[C@@H]1C(c2cccc(C)c2)=NN(c2ccccc2)[C@H]1C(=O)N1CCOC1=O,3%,i,i,-6%[9.22 µM],?,?
Cc1nc2cc(NC(=O)c3ccc(Cl)cc3)ccc2n1C,2%,i,i,?,-2%,-2%
c1ccc(Sc2ccncc2)cc1,0%,i,i,·,6%,·
O=C1C2C3C=CC(CNS(=O)(=O)c4ccccc4)(O3)C2C(=O)N1c1ccc(Cl)cc1 (centres undefined),8%,i,?,12µM*,-22%,?
CCC(C)c1ccccc1N1CC(C(=O)NCCC2=CCCCC2)CC1=O (centres undefined),3%,i,23µM*,2%,393%,-5%
CN=C(NC(=O)Nc1c(C)cccc1C)NC(=O)Nc1c(C)cccc1C,0%,i,i,-7%,-6%,-3%
O=C(O)c1[nH]c2ccccc2c1C(c1ccccc1)c1c(C(=O)O)[nH]c2ccccc12,1%,i,i,-37%,6%,?
CN(Cc1ccc(-c2ccccc2)cc1)Cc1nccs1,·,·,·,·,37%[176 µM],·
CNC1CCOc2ccccc21 (centres undefined),·,·,·,·,-2%[12.5 µM],·
O=C(Nc1cccc(-n2cccn2)c1)C1CCCN(Cc2cc3ccccc3[nH]2)C1 (centres undefined),0%,i,i,?,-18%,21µM*
O=C(CCCn1c(=O)[nH]c2cc(Cl)ccc2c1=O)NC1CCCCCC1,-3%,i,21µM*,-2%,0%,0%
CCC(C)(C)n1nnnc1CN(Cc1cc2cc(OC)ccc2[nH]c1=O)C1CCCC1,·,i,18µM*,?,0%,5.8µM*
COc1ccccc1-c1nc(C#N)c(NCCN(C)C)o1,·,·,·,·,13%,·
COc1cccc(CNC(=O)C2=C(c3ccccc3)c3cc(Cl)ccc3S(=O)(=O)N2C)c1,·,·,·,·,-1%,·
N#Cc1c(N)n[nH]c1CCCNC(=O)c1cn(-c2ccccc2)nc1-c1cccnc1,·,·,·,·,36%,·
